Out of some 64,000 compounds screened, about 2,200 (3.4%) were called active.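 How the source made its calls: active means calcium fluorescence response, raw or row-and-column corrected B-score, differing from the plate sample mean either way at a set confidence level, mostly lower; inactive means the rest.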 What follows is part of a selection rich in actives, with near analogues and random picks from the rest.
molecular target: Muscarinic acetylcholine receptor M1 (Rattus norvegicus) (UniProt P08482); test: antagonists of rat M1 muscarinic receptor (AID 628); conditions: CHO-M1 cells, Fluo-4 calcium, ACh EC80 antagonist mode; at 10 µM; stronger effect = lower value
Sequence (P08482 whole entry, looked up): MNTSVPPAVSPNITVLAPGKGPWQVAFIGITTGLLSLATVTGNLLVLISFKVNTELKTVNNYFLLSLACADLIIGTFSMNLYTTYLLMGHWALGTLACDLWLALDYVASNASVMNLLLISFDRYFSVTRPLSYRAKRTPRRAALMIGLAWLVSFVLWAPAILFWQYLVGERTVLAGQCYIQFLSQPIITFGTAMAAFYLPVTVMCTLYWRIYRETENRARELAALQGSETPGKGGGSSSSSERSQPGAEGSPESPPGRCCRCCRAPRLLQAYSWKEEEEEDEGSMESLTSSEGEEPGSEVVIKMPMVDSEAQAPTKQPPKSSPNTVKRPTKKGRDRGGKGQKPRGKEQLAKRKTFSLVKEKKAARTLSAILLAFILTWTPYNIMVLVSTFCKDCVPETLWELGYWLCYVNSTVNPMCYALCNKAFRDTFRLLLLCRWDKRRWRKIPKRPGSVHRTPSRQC

SMILES	B-score
CCC(c1nnnn1C1CCCC1)N(Cc1cccs1)Cc1cc2cccc(C)c2[nH]c1=O (stereo unspecified)	1.98 (active)
O=C(Nc1cccc(NC(=O)N2CCN(c3ccccc3)CC2)c1)N1CCN(c2ccccc2)CC1	-3 (active)
CCC(C)(NC(=O)c1ccccn1)C(=O)NC1CCCCC1 (stereo unspecified)	-3.41 (active)
CCCCN(CC)C(=O)CN(C)S(=O)(=O)c1cccc2nsnc12	-0.0458 (inactive)
CCCN1CCN(CCCNC(=O)CN2C(=O)COc3ccccc32)CC1	0.138 (inactive)
CCOc1cc(C(=S)N2CCOCC2)ccc1O	-0.148 (inactive)
CC(C)(C)NC(=O)C(c1ccco1)N(Cc1ccc2c(c1)OCO2)C(=O)Cn1nnc2ccccc21 (stereo unspecified)	-0.446 (inactive)
COC(=O)Nc1ccc(S(=O)(=O)N(C)CC(F)(F)C(F)F)cc1	0.467 (inactive)
CC1Oc2ccccc2N(Cc2cccnc2)C1=O (stereo unspecified)	1.07 (inactive)
CC(C)c1nnc(NC(=O)C2CCCN2S(=O)(=O)c2ccc(Cl)cc2)s1 (stereo unspecified)	0.566 (inactive)
O=C1CCCC2=C1C(c1cccs1)n1nc(SCc3ccccc3)nc1N2 (stereo unspecified)	1.97 (inactive)
CCOC(=O)C1CCCN(Cc2nc(N)nc(Nc3ccc(C)cc3)n2)C1 (stereo unspecified)	-0.238 (inactive)
CC(=O)OC(C(=O)NC1CCCCC1)c1ccccc1 (stereo unspecified)	0.565 (inactive)
COc1cc(-c2noc(C3CCCN(S(=O)(=O)c4cccc(Cl)c4)C3)n2)cc(OC)c1OC (stereo unspecified)	0.77 (inactive)
O=C(CCCN1C(=O)C2C3C=CC(C3)C2C1=O)N1CCN(c2ccccc2)CC1 (stereo unspecified)	-0.518 (inactive)
CCOC(=O)N1CCN(C(=O)C2CCN(c3ncnc4c3sc3cccc(F)c34)CC2)CC1	-6.68 (active)
CC(=O)Nn1cc2c(=O)n(C)c(=O)n(C)c2c1	0.526 (inactive)
OC(COc1ccc2ccccc2c1)CN1CCOCC1 (stereo unspecified)	-0.165 (inactive)
CN(C)CCCn1c(N)c(C#N)c2nc(C#N)c(C#N)nc21	-0.181 (inactive)
CC(=O)Nc1ccc(NC(=O)CN2CCCC(C)C2)c(Cl)c1 (stereo unspecified)	-1.15 (inactive)
Cc1ccc(-c2noc(CN3CCN(Cc4ccccc4)CC3)n2)cc1	-0.779 (inactive)
COc1cc(-n2c(C)nc3cc(C(=O)NCc4ccco4)ccc32)cc(OC)c1OC	-0.0298 (inactive)
COc1ccccc1N1CCN(C(=O)c2ccc(S(=O)(=O)N3CCCCC3)cc2)CC1	-1.54 (inactive)
CCOC(=O)c1[nH]c2ccc(OC)cc2c1NC(=O)CCN1CCN(Cc2ccccc2)CC1	-4.59 (active)

SMILES	B-score
O=C(CSc1nnc2scc(-c3ccc(F)cc3)n12)NCc1ccco1	-0.509 (inactive)
CCOC(=O)C1=C(CC)Nc2ccccc2N=C1NC(=O)c1cccc(S(=O)(=O)N2CCCC2)c1	-3.22 (active)
COCCn1c(CN(Cc2ccccc2)Cc2ccccc2)nc2c1c(=O)n(C)c(=O)n2C	0.00241 (inactive)
COc1ccc(-n2nnnc2SCC(=O)c2ccc(OC)c(OC)c2)cc1	-0.785 (inactive)
CCCC(=O)Nc1ccccc1N1CCN(C(=O)c2ccccc2)CC1	0.0711 (inactive)
N#CCCN1CCN(S(=O)(=O)c2ccc(S(=O)(=O)NC3CC3)cc2)CC1	-0.837 (inactive)
CCN1CCCC1CNc1ncnc2c1[nH]c1ccc(F)cc12 (stereo unspecified)	0.215 (inactive)
c1ccc(-c2nnc3n2NC(c2ccc4c(c2)OCO4)S3)cc1 (stereo unspecified)	-0.212 (inactive)
O=C(C(c1ccccc1)c1ccccc1)N1CCN(CC(O)COc2ccccc2)CC1 (stereo unspecified)	-2.34 (active)
CSCCC(Nc1nc2ccccc2s1)C(=O)O (stereo unspecified)	0.99 (inactive)
COc1ccccc1CNC(=O)C1CCN(S(C)(=O)=O)CC1	0.445 (inactive)
COc1cc(-c2nn3c(-c4cccc(C)c4)nnc3s2)cc(OC)c1OC	0.799 (inactive)
O=C(CSc1nc2[nH]ncc2c(=O)n1-c1ccccc1)N1CCCc2ccccc21	0.281 (inactive)
Nc1ccc(-n2nncc2-c2ccco2)cc1	0.0134 (inactive)
O=C(NC1=NCCS1)c1ccc(Cl)s1	-2.35 (active)
CN(CC(=O)NC1CCCCC1)S(=O)(=O)c1cccc2cccnc12	-0.865 (inactive)
CCOC(=O)N1CCC(NC(=O)CCc2cn(C)c3ccccc23)CC1	0.483 (inactive)
O=C(NCCc1ccc(Cl)cc1)C1CC(=O)N(C2CCCCC2)C1 (stereo unspecified)	-0.27 (inactive)
COc1ccccc1NC(=O)C1=C(C)Nc2nnnn2C1c1cccc(Br)c1 (stereo unspecified)	0.285 (inactive)
Cc1ccccc1N1C(=O)C2ON(c3ccccc3)C(c3ccncc3)C2C1=O (stereo unspecified)	-0.292 (inactive)
Clc1ccc(Nc2nc(-c3cccs3)cs2)nc1	-1.85 (inactive)
N#CC1=C(N)Oc2n[nH]c(CSc3ccccc3)c2C12C(=O)Nc1ccccc12 (stereo unspecified)	2.72 (active)
O=C(c1cccs1)N1CCCC(c2nc(-c3ccc(F)cc3)no2)C1 (stereo unspecified)	-1.27 (inactive)
CC(=O)Nc1ccc(-c2cn3cccnc3n2)cc1	-0.0342 (inactive)

SMILES	B-score
Cc1cc2cc(CN(Cc3cccs3)Cc3nnnn3CC3CCCO3)c(=O)[nH]c2cc1C (stereo unspecified)	-0.714 (inactive)
Cn1c(=NC(=O)CSCC(=O)N2CCOCC2)sc2ccccc21	0.949 (inactive)
Cc1ccc(-c2noc(CCC(=O)Nc3ccccc3N3CCN(C)CC3)n2)cc1	-3.17 (active)
CCN1C(=O)/C(=C\N2CCN(c3ccccc3)CC2)SC1=S	0.399 (inactive)
COCCn1c(SCC(=O)Nc2cc(Cl)ccc2OC)nc2c(c1=O)SC(C)C2 (stereo unspecified)	-2.72 (active)
CC(C)OCCCNc1nc2c(c(=O)n(Cc3ccccc3F)c(=O)n2C)n1C	-0.366 (inactive)
CNC(=O)CSc1nnnn1-c1ccc(C)cc1C	-0.461 (inactive)
COc1ccccc1N(CC(=O)N1CCCCC1)S(=O)(=O)c1ccccc1	-0.874 (inactive)
O=S(=O)(O)c1nc2ccccc2n1Cc1ccc(Cl)cc1	0.456 (inactive)
CCc1nnc(NC(=O)CCC(=O)O)s1	0.852 (inactive)
CCCc1nnc(NC(=O)CN2C(=O)c3ccccc3S2(=O)=O)s1	-0.485 (inactive)
Cc1ncc(CC(=O)n2cc(C(=O)c3cc(Cl)ccc3O)cn2)s1	-0.173 (inactive)
CCOc1ccc(N(CC(=O)OC)S(=O)(=O)c2c(C)noc2C)cc1	0.515 (inactive)
CCC1=C(C(=O)OC)C(c2cc(OC)ccc2OC)C(C#N)=C(N)O1 (stereo unspecified)	0.513 (inactive)
Cc1cccc2cc(CN(Cc3cccs3)C(c3nnnn3C3CCCC3)C(C)C)c(=O)[nH]c12 (stereo unspecified)	0.279 (inactive)
C=CCn1c(=S)[nH]c2nc3c(cc2c1=O)COC(C)(C)C3	-2.69 (active)
O=C(CCS(=O)(=O)c1ccccc1)Nc1nc2c(s1)CCCC2	1.02 (inactive)
O=C(Nc1ccncc1)c1c(F)cccc1F	-4.49 (active)
CC(=O)N1C(=O)C2(Nc3ccccc3N2)c2ccccc21	-0.00551 (inactive)
COc1ccc(CCn2c(=N)c(C(=O)NCc3ccco3)cc3c(=O)n4cccc(C)c4nc32)cc1	-2.38 (active)
Cc1cc(C)c2nc(SCCC#N)nc(C)c2c1	-0.0173 (inactive)
Cc1ccc(NC(=O)N2CCC(C(=O)NCc3ccc(F)cc3)CC2)cc1	0.137 (inactive)
CC(C)(C)n1nnc(CCc2nnn(C(C)(C)C)n2)n1	0.866 (inactive)
Cc1ccc(NC(=O)CN(C)S(=O)(=O)c2cnc[nH]2)cc1C	0.0747 (inactive)

SMILES	B-score
Cc1cc(=O)n2nc(N3CCCC(C(=O)N4CCN(C)CC4)C3)sc2n1 (stereo unspecified)	-0.192 (inactive)
CCOc1ccc(C(=O)Nc2cc(OC)ccc2OC)cc1	0.223 (inactive)
COc1cccc(NC(=O)Cn2cnc3sc(C)c(S(=O)(=O)N4CCN(C)CC4)c3c2=O)c1	0.144 (inactive)
Cc1nc2ccccc2c2oc(C(=O)NCCCN3CCC(C)CC3)cc12	-6.51 (active)
Cc1noc(C)c1S(=O)(=O)NCCc1ccc(S(N)(=O)=O)cc1	0.287 (inactive)
Cc1ccc(Cc2cncc(O)c2)cc1S(=O)(=O)O	-0.895 (inactive)
Cn1c(SCc2nc3ccccc3s2)nnc1-c1ccc2c(c1)OCO2	0.0691 (inactive)
Cc1cc(NC(=O)CCC2COc3ccccc3O2)no1 (stereo unspecified)	-0.711 (inactive)
O=C(NCCCNC(=O)NC1CCCCC1)NC1CCCCC1	0.589 (inactive)
COC(=O)c1c(NC(=O)CCN2CCOCC2)sc2c1CCCC2	0.415 (inactive)
O=c1c2ccccc2oc2nc3n(c(=O)c12)CCCS3	0.0394 (inactive)
Cn1c(=O)[nH]c(=O)c2c1nc(N1CCN(CCO)CC1)n2CCSc1nc2ccccc2s1	-0.514 (inactive)
O=C(C1CC1)N1CCN=C1SCc1ccc(Cl)cc1	0.588 (inactive)
CCCN1CCN(C(=O)Cn2ncc3ccccc32)CC1	-0.673 (inactive)
COC(=O)C1=CN(C)C=C(C(=O)OC)C1c1ccc(Cl)cc1Cl	1.15 (inactive)
COC(=O)C(NC(C)=O)(Nc1nc2c(s1)CCCC2)C(F)(F)F (stereo unspecified)	0.181 (inactive)
COc1ccc(S(=O)(=O)Nc2c(C)n(C)n(-c3ccccc3)c2=O)cc1	2.26 (active)
CC12CN(Cc3ccccc3)CC(C)(CN(Cc3ccccc3)C1)C2=NO	-8.41 (active)
COc1ncnc2c1N=C1CC(C)(C)CC(N)=C1S2	-3.02 (active)
O=C(Nc1cccnc1)c1ccc2c(c1)OCO2	-0.335 (inactive)
CC(=O)CSc1nnc(CSc2ncccn2)n1C1CCCCC1	0.586 (inactive)
O=C(c1ccccc1)c1ccc(OC(=O)N2CCCC2)cc1	-0.578 (inactive)
COc1ccc(S(=O)(=O)Nc2ccc(S(=O)(=O)N3CCCCC3)cc2)cc1OC	0.8 (inactive)
Cc1c(C)c2cc3c4c(oc3c(C)c2oc1=O)CCCC4	-2.52 (active)

Source: PubChem BioAssay AID628 (Vanderbilt High Throughput Screening Facility, 2007)
